# Some structures have more than one record in an assay (separate samples or runs), and their calls can disagree. Activity calls are given as the source filed them. Rule for the calls: active = hit-call score of the fitted dose curve at least 0.9, where 1 is the maximum; inactive = score below 0.9.
# What was measured:
# [1] = read-out: Urokinase-type plasminogen activator receptor (uPAR), PLAUR (gene 5329); assay: BSK_4H_uPAR: BioMAP Diversity Plus: 4H Assay for Urokinase-type plasminogen activator receptor (uPAR) Biomarker Activity (AID 2283030); settings: primary human endothelial cells (HUVEC); actives raise or lower the signal
# Method in brief: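 Primary human umbilical vein endothelial cells were exposed to chemical for 24 h before cell-surface uPAR was quantified by ELISA. Activity was fitted bidirectionally against the DMSO negative control baseline.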
# [2] = read-out: Vascular endothelial growth factor receptor 2 (Homo sapiens) (UniProt P35968); assay: BSK_4H_VEGFRII: BioMAP Diversity Plus: 4H Assay for Vascular endothelial growth factor receptor 2 (VEGFR2) Biomarker Activity (AID 2283031); settings: primary human endothelial cells (HUVEC); actives raise or lower the signal;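 for AC50: cell-surface VEGFR2 protein level quantified by ELISA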
# Method in brief: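 Primary human umbilical vein endothelial cells in the BioMAP 4H system were dosed with test chemical, and 24 h later VEGFRII was measured by ELISA. Activity was fitted bidirectionally against DMSO as negative control and baseline.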
# [3] = read-out: Human Leukocyte Antigen - DR isotype (HLADR), HLA-DRA (gene 3122); assay: BSK_BE3C_HLADR: BioMAP Diversity Plus: BE3C Assay for Human Leukocyte Antigen - DR isotype (HLADR) Biomarker Activity (AID 2283032); settings: primary human bronchial epithelial cells; actives raise or lower the signal
# Method in brief: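 Human primary bronchial epithelial cells in the BE3C system were exposed to chemicals for 24 h, after which HLA-DR levels were quantified by ELISA. Activity was fitted bidirectionally, gain or loss of signal, against DMSO as negative control and baseline.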
# [4] = read-out: Vascular cell adhesion molecule 1 (VCAM1), VCAM1 (gene 7412); assay: BSK_4H_VCAM1: BioMAP Diversity Plus: 4H Assay for Vascular cell adhesion molecule 1 (VCAM1) Biomarker Activity (AID 2283033); settings: primary human endothelial cells (HUVEC); actives raise or lower the signal;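 note: cell-surface VCAM-1 protein measured by ELISA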
# Method in brief: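 Primary human umbilical vein endothelial cells were exposed to chemicals for 24 h, after which VCAM-1 was quantified by ELISA. Responses were fitted bidirectionally against DMSO as negative control and activity baseline.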
# [5] = read-out: Interferon-gamma inducible Protein 10 (IP10), CXCL10 (gene 3627); assay: BSK_BE3C_IP10: BioMAP Diversity Plus: BE3C Assay for Interferon-gamma inducible Protein 10 (IP10) Biomarker Activity (AID 2283034); settings: primary human bronchial epithelial cells; actives raise or lower the signal
# Method in brief: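 Human primary bronchial epithelial cells were exposed to chemicals for 24 hours, after which IP-10 levels were measured by ELISA. Data were fitted bidirectionally against DMSO, which served as the negative control and activity baseline.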
# [6] = read-out: Monokine induced gamma interferon (MIG), CXCL9 (gene 4283); assay: BSK_BE3C_MIG: BioMAP Diversity Plus: BE3C Assay for Monokine induced gamma interferon (MIG) Biomarker Activity (AID 2283035); settings: primary human bronchial epithelial cells; actives raise or lower the signal;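 note: MIG protein measured by ELISA in BE3C cultures after 24 h of dosing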
# Method in brief: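 ELISA read-out of MIG in human lung bronchial epithelial primary cultures, 24 h post-dosing. Bidirectional curve fit vs DMSO baseline.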
# [7] = read-out: Plasminogen activator inhibitor-1 (PAI1), SERPINE1 (gene 5054); assay: BSK_BE3C_PAI1: BioMAP Diversity Plus: BE3C Assay for Plasminogen activator inhibitor-1 (PAI1) Biomarker Activity (AID 2283037); settings: primary human bronchial epithelial cells; actives raise or lower the signal
# Method in brief: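 Human primary bronchial epithelial cells were exposed to chemical for 24 h, then PAI-1 was quantified by ELISA. Activity was fitted bidirectionally relative to the DMSO negative control baseline.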
# [8] = read-out: urokinase plasminogen activator (uPA), PLAU (gene 5328); assay: BSK_BE3C_uPA: BioMAP Diversity Plus: BE3C Assay for urokinase plasminogen activator (uPA) Biomarker Activity (AID 2283038); settings: primary human bronchial epithelial cells; actives raise or lower the signal;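 note: uPA protein level quantified by ELISA in cell cultures; uPA read one day after compound addition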
# Method in brief: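 Human primary bronchial epithelial cells were exposed to chemical for 24 h, then uPA levels were measured by ELISA. Responses were fitted bidirectionally against DMSO as negative control and baseline. Parallel SRB staining of total protein gauged overt cytotoxicity.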
# [9] = read-out: Urokinase-type plasminogen activator receptor (uPAR), PLAUR (gene 5329); assay: BSK_BE3C_uPAR: BioMAP Diversity Plus: BE3C Assay for Urokinase-type plasminogen activator receptor (uPAR) Biomarker Activity (AID 2283039); settings: primary human bronchial epithelial cells; actives raise or lower the signal;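 note: cells exposed to compound for one day before measurement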
# Method in brief: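 Primary human bronchial epithelial cells were dosed with chemical and harvested 24 h later; uPAR was quantified by ELISA. Activity was fitted bidirectionally against DMSO as negative control and baseline.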
# [10] = read-out: Interleukin-6 (IL6), IL6 (gene 3569); assay: BSK_CASM3C_IL6: BioMAP Diversity Plus: CASM3C Assay for Interleukin-6 (IL6) Biomarker Activity for (AID 2283040); settings: primary human coronary artery smooth muscle cells; actives raise or lower the signal
# [11] = read-out: Tissue plasminogen activator (tPA), PLAT (gene 5327); assay: BSK_BE3C_tPA: BioMAP Diversity Plus: BE3C Assay for Tissue plasminogen activator (tPA) Biomarker Activity (AID 2283041); settings: primary human bronchial epithelial cells; actives raise or lower the signal;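 note: tPA level quantified by ELISA one day after compound addition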
# Method in brief: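 Human primary bronchial epithelial cells were dosed with chemical and tPA biomarker levels measured by ELISA 24 hours later. Activity was fitted bidirectionally against DMSO as negative control and baseline.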
# [12] = read-out: Interleukin-8 (IL8), CXCL8 (gene 3576); assay: BSK_CASM3C_IL8: BioMAP Diversity Plus: CASM3C Assay for Interleukin-8 (IL8) Biomarker Activity (AID 2283042); settings: primary human coronary artery smooth muscle cells; actives raise or lower the signal;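 note: IL-8 protein level quantified by ELISA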
# [13] = read-out: Human Leukocyte Antigen - DR isotype (HLADR), HLA-DRA (gene 3122); assay: BSK_CASM3C_HLADR: BioMAP Diversity Plus: CASM3C Assay for Human Leukocyte Antigen - DR isotype (HLADR) Biomarker Activity (AID 2283043); settings: primary human coronary artery smooth muscle cells; actives raise or lower the signal;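 note: cell-surface HLA-DR protein level quantified by ELISA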
# [14] = read-out: Macrophage colony-stimulating factor (MCSF), CSF1 (gene 1435); assay: BSK_CASM3C_MCSF: BioMAP Diversity Plus: CASM3C Assay for Macrophage colony-stimulating factor (MCSF) Biomarker Activity (AID 2283044); settings: primary human coronary artery smooth muscle cells; actives raise or lower the signal;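 note: M-CSF protein amount quantified by ELISA after 24 h exposure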
# [15] = read-out: Low-density lipoprotein receptor (LDLR), LDLR (gene 3949); assay: BSK_CASM3C_LDLR: BioMAP Diversity Plus: CASM3C Assay for Low-density lipoprotein receptor (LDLR) Biomarker Activity (AID 2283045); settings: primary human coronary artery smooth muscle cells; actives raise or lower the signal;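 note: LDLR protein level on the cell surface quantified by ELISA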
# [16] = read-out: Monocyte Chemoattractant Protein-1 (MCP1), CCL2 (gene 6347); assay: BSK_CASM3C_MCP1: BioMAP Diversity Plus: CASM3C Assay for Monocyte Chemoattractant Protein-1 (MCP1) Biomarker Activity (AID 2283046); settings: primary human coronary artery smooth muscle cells; actives raise or lower the signal;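 note: MCP-1 level quantified by ELISA 24 h after dosing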
# [17] = BSK_CASM3C_Proliferation: Cell Proliferation Assessment in the BioMAP Diversity Plus: CASM3C Assay (AID 2283047); settings: primary human coronary artery smooth muscle cells;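 note: sulforhodamine B total protein stain as relative cell number at 560 nm; sub-confluent cells exposed 48 h before staining; fitted both ways against DMSO so gain or loss of cell number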
# [18] = read-out: Monokine induced gamma interferon (MIG), CXCL9 (gene 4283); assay: BSK_CASM3C_MIG: BioMAP Diversity Plus: CASM3C Assay for Monokine induced gamma interferon (MIG) Biomarker Activity (AID 2283048); settings: primary human coronary artery smooth muscle cells; actives raise or lower the signal
# [19] = read-out: serum amyloid A (SAA), SAA1 (gene 6288); assay: BSK_CASM3C_SAA: BioMAP Diversity Plus: CASM3C Assay for serum amyloid A (SAA) Biomarker Activity (AID 2283049); settings: primary human coronary artery smooth muscle cells; actives raise or lower the signal;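 note: SAA protein level quantified by ELISA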
# [20] = read-out: Transforming growth factor beta 1 (TGFb1), TGFB1 (gene 7040); assay: BSK_BE3C_TGFb1: BioMAP Diversity Plus: BE3C Assay for Transforming growth factor beta 1 (TGFb1) Biomarker Activity (AID 2283036); settings: primary human bronchial epithelial cells; actives raise or lower the signal
# Method in brief: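 Human primary bronchial epithelial cells (BE3C system) were dosed with chemical and TGF-b1 levels measured by ELISA at 24 h. Activity was fitted bidirectionally relative to DMSO negative control as baseline.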
structure (smiles),measurement,setting,value
FC(F)(F)C(F)(F)C(F)(F)C(F)(F)C(F)(F)C(F)(F)C(F)(F)C(F)(F)CCS,outcome,[1],inactive
same,outcome,[2],inactive
same,outcome,[3],inactive
same,outcome,[4],inactive
same,outcome,[5],inactive
same,outcome,[6],inactive
same,outcome,[7],inactive
same,outcome,[8],inactive
same,outcome,[9],inactive
same,outcome,[10],inactive
same,outcome,[11],inactive
same,outcome,[12],inactive
same,outcome,[13],inactive
same,outcome,[14],inactive
same,outcome,[15],inactive
same,outcome,[16],inactive
same,outcome,[17],inactive
same,outcome,[18],inactive
same,outcome,[19],inactive
C=C(C)C(=O)OCCC(F)(F)C(F)(F)C(F)(F)C(F)(F)C(F)(C(F)(F)F)C(F)(F)F,outcome,[1],inactive
same,outcome,[2],inactive
same,outcome,[3],inactive
same,outcome,[4],inactive
same,outcome,[5],inactive
same,outcome,[6],inactive
same,outcome,[7],inactive
same,outcome,[8],inactive
same,outcome,[9],inactive
same,outcome,[10],inactive
same,outcome,[11],inactive
same,outcome,[12],inactive
same,outcome,[13],inactive
same,outcome,[14],inactive
same,outcome,[15],inactive
same,outcome,[16],inactive
same,outcome,[17],inactive
same,outcome,[18],inactive
same,outcome,[19],inactive
O=C(O)C(F)(F)C(F)(F)C(F)(F)C(F)(F)C(F)(F)C(F)(F)C(F)(F)C(F)(F)C(F)(F)C(F)(F)C(F)(F)C(F)(F)C(F)(F)F,outcome,[1],inactive
same,AC50,[2],932 nM (active)
same,outcome,[2],inactive
same,outcome,[3],inactive
same,outcome,[4],inactive
same,outcome,[5],inactive
same,outcome,[6],inactive
same,outcome,[7],inactive
same,outcome,[8],inactive
same,outcome,[9],inactive
same,outcome,[10],inactive
same,outcome,[11],inactive
same,outcome,[12],inactive
same,outcome,[13],inactive
same,outcome,[14],inactive
same,outcome,[15],inactive
same,AC50,[16],33.9 nM (active)
same,outcome,[16],inactive
same,outcome,[17],inactive
same,outcome,[18],inactive
same,outcome,[19],inactive
CC(=O)Nc1ccc(N=Nc2cc(C)ccc2O)cc1,outcome,[1],inactive
same,outcome,[2],inactive
same,outcome,[3],inactive
same,outcome,[4],inactive
same,AC50,[5],29700 nM (active)
same,outcome,[6],inactive
same,outcome,[20],inactive
same,outcome,[7],inactive
same,outcome,[8],inactive
same,outcome,[9],inactive
same,outcome,[10],inactive
same,outcome,[11],inactive
same,outcome,[12],inactive
same,outcome,[13],inactive
same,outcome,[14],inactive
same,outcome,[15],inactive
same,outcome,[16],inactive
same,outcome,[17],inactive
same,outcome,[18],inactive
same,outcome,[19],inactive
FC(F)(F)C(F)(F)CNCC(F)(F)C(F)(F)F,outcome,[1],inactive
same,outcome,[2],inactive
same,outcome,[3],inactive
same,outcome,[4],inactive
same,outcome,[5],inactive
same,outcome,[6],inactive
same,outcome,[7],inactive
same,outcome,[8],inactive
same,outcome,[9],inactive
same,outcome,[10],inactive
same,outcome,[11],inactive
same,outcome,[12],inactive
same,outcome,[13],inactive
same,outcome,[14],inactive
same,outcome,[15],inactive
same,outcome,[16],inactive
same,outcome,[17],inactive
same,outcome,[18],inactive
same,outcome,[19],inactive

# From PubChem BioAssay (EPA / NIEHS)
